AHR act: activators of human aryl hydrocarbon receptor; 320,000 compounds, 2.5% hits; AHR-responsive luciferase reporter cells, luminescence; P35869; activation, % at 5 µM; in the data active means activation above about 47%;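 further: 0% = vehicle wells and 100% = reference agonist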
NR3A LBD binder: modulates the human NR3A ligand-binding domain. NR3A LBD differential scanning fluorimetry, Tm shift; 0% = protein alone, 100% = glycine-bound protein. AID 1259313. Tm shift relative to glycine control, % at 25 µM. 340,000 compounds, 2.5% hits;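 active means melting temperature shift of at least 10% of the positive control shift, at one fixed dose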
ADAM17 inh: inhibitors of human ADAM17 | recombinant ADAM17, EDANS/DABCYL FRET peptide cleavage | inhibition, % at 6.95 µM | 370,000 compounds, 0.83% hits | AID 720648;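 active means inhibition above the mean of compounds lying between control limits plus 3 SD, set per campaign, cut at about 8.5% in these data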;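 further: 0% = DMSO-only wells as the low control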
Target sequence (P78536 215-824 limits assumed): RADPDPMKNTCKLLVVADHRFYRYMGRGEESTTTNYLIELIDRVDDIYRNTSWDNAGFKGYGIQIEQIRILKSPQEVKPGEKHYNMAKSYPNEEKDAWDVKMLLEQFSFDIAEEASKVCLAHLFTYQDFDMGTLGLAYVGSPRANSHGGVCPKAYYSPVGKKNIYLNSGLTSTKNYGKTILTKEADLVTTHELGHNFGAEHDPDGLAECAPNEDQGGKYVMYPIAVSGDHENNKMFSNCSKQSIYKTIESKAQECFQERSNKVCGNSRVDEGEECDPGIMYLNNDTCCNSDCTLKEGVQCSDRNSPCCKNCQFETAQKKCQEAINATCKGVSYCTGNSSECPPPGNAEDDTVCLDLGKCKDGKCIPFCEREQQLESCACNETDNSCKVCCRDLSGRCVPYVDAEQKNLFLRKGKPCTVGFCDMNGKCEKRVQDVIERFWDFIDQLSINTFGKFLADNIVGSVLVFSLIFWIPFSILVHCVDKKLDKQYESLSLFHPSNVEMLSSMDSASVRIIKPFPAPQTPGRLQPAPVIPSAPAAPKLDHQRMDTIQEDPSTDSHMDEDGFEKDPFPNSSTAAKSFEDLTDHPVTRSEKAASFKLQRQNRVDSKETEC
ADAM10 inh: inhibits human ADAM10; O14672; recombinant ADAM10, EDANS/DABCYL FRET peptide cleavage, 3 h; inhibition, % at 7 µM; 370,000 compounds, 0.62% hits; AID 720582;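 active means inhibition above a per-campaign cutoff equal to the mean of compounds falling between control-based bounds plus 3 SD, cut at about 20% in these data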;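 further: 0% = DMSO wells while the 100% control is not disclosed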
proKLK7 act: activates the human kallikrein-7 zymogen. P49862. purified proKLK7, EDANS-DABCYL substrate fluorescence; 100% is mature enzyme control, 0% vehicle. activation, % at 7 µM. 370,000 compounds, 0.9% hits. AID 652039;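 active means activation above the mean of all tested compounds plus 3 SD, computed per campaign excluding outliers beyond control limits, cut at about 13% in these data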
rCAG RNA binder: binds r(CAG) RNA repeats. 370,000 compounds, 1.3% hits. r(CAG) RNA repeat, TO-PRO-1 dye displacement fluorescence. inhibition, % at 3 µM;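 active means inhibition above the plate cutoff, the mean of all test compounds on that plate plus 3 SD, cut at about 35% in these data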;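 further: 0% = DMSO alone and 100% = 100 µM mitoxantrone as full dye displacement; higher means more dye released from RNA so lower well fluorescence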
KLK7 act conf: proKLK7 activation, confirmation; shares compounds with proKLK7 act; purified proKLK7, EDANS-DABCYL substrate fluorescence; scaled: vehicle 0, mature enzyme 100; activation, % at 7 µM; 3,200 compounds, 68% hits;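 active means activation, as change over the incubation, above the mean of all tested compounds plus 3 SD, cut at about 13% in these data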
EDANS interfere: optically interferes with EDANS-DABCYL signal, flagging KLK7 hits; activation, % at 7 µM; 3,200 compounds, 80% hits; shares compounds with proKLK7 act; EDANS-DABCYL substrate fluorescence interference, no enzyme, 4 h; solvent 0%, active enzyme control 100%;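 active means activation above the all-compound mean plus 3 SD, ignoring values outside control-based bounds, cut at about 4.8% in these data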;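 further: value is the 4 h activation minus the activation read at time zero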
K7 EDANS ctr: optically interferes with EDANS-DABCYL fluorescence, kallikrein-7 activator counter-screen; shares compounds with proKLK7 act; EDANS-DABCYL peptide fluorescence interference, no enzyme; EC50, µM; 250 compounds, 20% hits; AID 720493;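 active means compounds that raise the fluorescence signal in this interference counterscreen, with EC50 at or below 10 µM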;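 further: intact quenched peptide substrate alone read at 355 nm excitation and 520 nm emission; signal is fluorescence gain from T0 to T4 after four hours at room temperature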
The depositor's hits bear a star; i = inactive; . = not tested or not shown. The list is not random: actives were taken first. Their share in the collection is about 7%.

SMILES | AHR act | NR3A LBD binder | ADAM17 inh | ADAM10 inh | proKLK7 act | rCAG RNA binder | KLK7 act conf | EDANS interfere | others
CNc1ccc(/C=C\CCCO)cn1 | . | . | -340 | i | 16* | -1 | 15* | 18*
CC1CCC2(CCC(=O)N2CCCO)CC1 (stereo not given) | . | . | -2 | -5 | -1 | 1 | . | .
COC(=O)c1ccccc1-c1c2ccc(=N)cc-2oc2cc(N)ccc12 | 1 | -31 | -1 | -8 | 101* | -72 | 65* | 86*
CN(C(=O)c1cccnc1)c1nnc(-c2ccccn2)s1 | 54* | -1 | -65 | -204 | 73* | 0 | 39* | 37*
Cc1cc(=O)oc2c3c(cc(OCC(=O)NCC4CCC(C(=O)O)CC4)c12)OC(C)(C)CC3 (stereo not given) | 0 | 0 | i | i | 40* | 5 | 76* | 77*
CCOC(=O)/C(=C(/C)N)C1CC(=O)NC1=O (stereo not given) | . | . | -8 | -20 | 33* | 0 | 37* | 37*
O=C(Nc1ccncc1)c1cc(-c2ccccc2)nc2ccccc12 | . | . | -3 | -13 | 0 | 1 | . | .
Cc1ccc(S(=O)(=O)NC(C(=O)Oc2ccc3c(C)c(Cl)c(=O)oc3c2)c2ccccc2)cc1 (stereo not given) | -3 | -12 | i | i | 55* | 6 | 69* | 78*
COc1ccc2c(C(=O)NCCCCO)c(-c3ccc(S(C)(=O)=O)cc3)sc2c1 | 1 | -1 | i | i | 49* | -3 | 65* | 82*
C[C@H]1CN([C@@H](C)CO)C(=O)CCCn2cc(nn2)CO[C@@H]1CN(C)S(=O)(=O)c1cn(C)cn1 | . | . | -7 | -13 | -1 | -1 | . | .
COc1ccc(C2C(C(=O)OC(C)C)=C(C)N=c3s/c(=C\c4cccs4)c(=O)n32)cc1 (stereo not given) | 9 | 0 | -1 | -6 | 0 | 9 | . | .
CN(C(=O)c1cnccn1)c1nnc(-c2cnccn2)s1 | 1 | 3 | -13 | -21 | 20* | 0 | 38* | 42*
CC(C)CC(NC(=O)OCc1ccccc1)C(=O)NCC(=O)NCC(=O)OCc1ccccc1 (stereo not given) | . | . | 0 | 4 | 0 | -2 | . | .
C[C@@H]1Cc2cc(O)cc(O)c2C(=O)O1 | . | . | -3 | 3 | 0 | 3 | . | .
CN(C)c1ccc2c(=O)cc[nH]c2c1 | . | . | i | i | 80* | 1 | 72* | 73*
O=C(NCc1ccco1)c1nc2nc(-c3cccs3)cc(C(F)(F)F)n2n1 | 42 | 1 | i | i | 56* | 11 | 61* | 68*
CCCCN1CC(COCc2ccccc2)Oc2cccc(Oc3ccc(F)cc3OC)c2S1(=O)=O (stereo not given) | . | . | 7 | -12 | 1 | 10 | . | .
COC(=O)COc1cc(OCC(=O)OC)c2c(C)c(Cl)c(=O)oc2c1 | -1 | -1 | -339 | i | 192* | 0 | 304* | 277*
COc1cccc(N(C)C(=O)[C@@H](C)[C@@H](O)c2ccc(C(C)=O)cc2)c1 | . | . | -2 | -2 | 0 | 0 | . | .
COc1ccccc1N1C(=O)c2ccccc2NC1c1ccc(O)cc1 (stereo not given) | 1 | 0 | -153 | -401 | 23* | 2 | 20* | 26*
CCOC(=O)Cc1csc(NS(=O)(=O)c2ccc(OC)cc2)n1 | 2 | -1 | -2 | -12 | 0 | 5 | . | .
CC(C)NC[C@@H](O)c1ccc(O)c(O)c1 | -1 | 0 | -7 | -17 | 33* | 8 | 51* | 49*
C#Cc1ccc([C@H]2C=C(C(=O)N3CCN(Cc4ccccc4)CC3)O[C@@H](OCC)[C@@H]2CCCO)cc1 | 6 | 1 | -4 | 0 | 0 | -4 | . | .
Cc1ccccc1N(C)S(=O)(=O)c1ccc2[nH]cc(C(=O)NCC3CCCO3)c(=O)c2c1 (stereo not given) | 3 | -4 | . | . | . | . | . | .
CCCCNC(=O)OC1CCC12CCC(c1ccccc1)CC2 (stereo not given) | . | . | -2 | 1 | 0 | 0 | . | .

Screening data deposited in PubChem BioAssay by several laboratories.
